# “And” between values parts separate entries of the source, which are not always exact repeats. Equal entries are not always repeated. The campaign covered roughly 5,700 compounds. About 85 (1%) were called active. Cut-off read from the data, not from the text of the source: active = p53-positive nuclei above about 36% (passing the limit was not always enough); inactive = the rest. The sample as a whole holds a higher share of actives than the screen did.
# Assays:
# [1] = p53 stabilisation in HPV-positive human cells, imaging, p53-positive nuclei imaging, 24 h, 48 h (AID 1508601); conditions: 24/48 h
# [2] = target: Cellular tumor antigen p53 (Homo sapiens) (UniProt P04637); assay: as above; conditions: 24/48 h, stronger effect = higher value
# [3] = measured here: cell number at 24 h, Library stock concentration: 80 uM
# [4] = measured here: cell number at 24 h, Library stock concentration: 400 uM
# [5] = measured here: cell number at 24 h, Library stock concentration: 2 mM
# [6] = measured here: cell number at 24 h, Library stock concentration: 3.33 mM
# [7] = measured here: cell number at 24 h, Library stock concentration: 10 mM
# [8] = measured here: cell number at 48 h, Library stock concentration: 80 uM
# [9] = measured here: cell number at 48 h, Library stock concentration: 400 uM
# [10] = measured here: cell number at 48 h, Library stock concentration: 2 mM
# [11] = measured here: cell number at 48 h, Library stock concentration: 3.33 mM
# [12] = measured here: cell number at 48 h, Library stock concentration: 10 mM
# [13] = Library stock concentration: 80 uM
# [14] = Library stock concentration: 400 uM
# [15] = Library stock concentration: 2 mM
# [16] = Library stock concentration: 3.33 mM
# [17] = Library stock concentration: 10 mM
# [18] = measured here: p53 positive nuclei at 24 h, Library stock concentration: 80 uM
# [19] = measured here: p53 positive nuclei at 24 h, Library stock concentration: 400 uM
# [20] = measured here: p53 positive nuclei at 24 h, Library stock concentration: 2 mM
# [21] = measured here: p53 positive nuclei at 24 h, Library stock concentration: 3.33 mM
# [22] = measured here: p53 positive nuclei at 24 h, Library stock concentration: 10 mM
# [23] = measured here: cell number at 24 h, concentration not given here
# [24] = measured here: cell number at 48 h, concentration not given here
# [25] = measured here: p53 positive nuclei at 24 h, concentration not given here
# Sequence of Cellular tumor antigen p53 (Homo sapiens) (P04637 whole entry, looked up): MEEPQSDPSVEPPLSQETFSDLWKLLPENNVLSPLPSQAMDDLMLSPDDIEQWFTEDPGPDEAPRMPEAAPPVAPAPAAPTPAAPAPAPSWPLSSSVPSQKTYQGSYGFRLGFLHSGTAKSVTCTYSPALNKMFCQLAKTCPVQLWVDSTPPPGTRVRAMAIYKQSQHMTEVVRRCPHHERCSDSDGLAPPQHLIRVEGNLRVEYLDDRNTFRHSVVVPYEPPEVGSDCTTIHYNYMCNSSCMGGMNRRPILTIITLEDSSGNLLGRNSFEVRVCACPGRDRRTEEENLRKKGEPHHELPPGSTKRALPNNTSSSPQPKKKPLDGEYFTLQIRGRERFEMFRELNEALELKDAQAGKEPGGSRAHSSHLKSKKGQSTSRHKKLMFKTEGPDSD
smiles,measurement,setting,value
CS(=O)(=O)N1CCN(Cc2cc3nc(-c4cccc5[nH]ncc45)nc(N4CCOCC4)c3s2)CC1,"nuclei count, normalised","[1]; measured here: cell number at 24 h, Library stock concentration: 46 uM",89.1%
same,"nuclei count, normalised",[1]; [3],105%
same,"nuclei count, normalised","[1]; measured here: cell number at 24 h, Library stock concentration: 278 uM",97%
same,"nuclei count, normalised",[1]; [4],93.5%
same,"nuclei count, normalised","[1]; measured here: cell number at 24 h, Library stock concentration: 1.67 mM",84.9%
same,"nuclei count, normalised",[1]; [5],94%
same,"nuclei count, normalised",[1]; [6],97.5%
same,"nuclei count, normalised",[1]; [7],66.1% and 64.1%
same,"nuclei count, normalised","[1]; measured here: cell number at 48 h, Library stock concentration: 46 uM",97%
same,"nuclei count, normalised",[1]; [8],109%
same,"nuclei count, normalised","[1]; measured here: cell number at 48 h, Library stock concentration: 278 uM",100%
same,"nuclei count, normalised",[1]; [9],93.5%
same,"nuclei count, normalised","[1]; measured here: cell number at 48 h, Library stock concentration: 1.67 mM",87.3%
same,"nuclei count, normalised",[1]; [10],89.3%
same,"nuclei count, normalised",[1]; [11],101%
same,"nuclei count, normalised",[1]; [12],56.3% and 65.9%
same,"p53-positive nuclei, normalised",[2]; Library stock concentration: 46 uM,-0.00738% (inactive)
same,"p53-positive nuclei, normalised",[2]; [13],-0.168% (inactive)
same,"p53-positive nuclei, normalised",[2]; Library stock concentration: 278 uM,-0.0603% (inactive)
same,"p53-positive nuclei, normalised",[2]; [14],-0.297% (inactive)
same,"p53-positive nuclei, normalised",[2]; Library stock concentration: 1.67 mM,-0.0683% (inactive)
same,"p53-positive nuclei, normalised",[2]; [15],-0.297% (inactive)
same,"p53-positive nuclei, normalised",[2]; [16],-0.619% (inactive)
same,"p53-positive nuclei, normalised",[2]; [17],-0.184% (inactive) and -0.277% (inactive)
same,"p53-positive nuclei, normalised","[2]; measured here: p53 positive nuclei at 24 h, Library stock concentration: 46 uM",-0.0723%
same,"p53-positive nuclei, normalised",[2]; [18],0.26%
same,"p53-positive nuclei, normalised","[2]; measured here: p53 positive nuclei at 24 h, Library stock concentration: 278 uM",-0.0265%
same,"p53-positive nuclei, normalised",[2]; [19],-0.0433%
same,"p53-positive nuclei, normalised","[2]; measured here: p53 positive nuclei at 24 h, Library stock concentration: 1.67 mM",-0.14%
same,"p53-positive nuclei, normalised",[2]; [20],-0.0447%
same,"p53-positive nuclei, normalised",[2]; [21],-0.329%
same,"p53-positive nuclei, normalised",[2]; [22],-0.00819% and -0.118%
CCCCC[C@H](O)/C=C/[C@H]1[C@H](O)CC(=O)[C@@H]1C/C=C\CCCC(=O)Oc1ccc(NC(C)=O)cc1,"nuclei count, normalised",[1]; [23],106%
same,"nuclei count, normalised",[1]; [24],115%
same,"p53-positive nuclei, normalised",[2]; concentration not given here,-0.0787% (inactive)
same,"p53-positive nuclei, normalised",[2]; [25],-0.118%
CCCCCCCCCC(=O)CC(=O)N[C@H]1CCOC1=O,"nuclei count, normalised",[1]; [23],107%
same,"nuclei count, normalised",[1]; [24],108%
same,"p53-positive nuclei, normalised",[2]; concentration not given here,0.0451% (inactive)
same,"p53-positive nuclei, normalised",[2]; [25],-0.0502%
CC1CCNC(=O)c2cc3ccc(C(=O)Nc4nc5ccccc5n4CCCN(C)C)cc3n21 (centres undefined),"nuclei count, normalised",[1]; [3],112%
same,"nuclei count, normalised",[1]; [4],107%
same,"nuclei count, normalised",[1]; [5],107%
same,"nuclei count, normalised",[1]; [7],106%
same,"nuclei count, normalised",[1]; [8],115%
same,"nuclei count, normalised",[1]; [9],113%
same,"nuclei count, normalised",[1]; [10],111%
same,"nuclei count, normalised",[1]; [12],119%
same,"p53-positive nuclei, normalised",[2]; [13],-0.131% (inactive)
same,"p53-positive nuclei, normalised",[2]; [14],-0.0944% (inactive)
same,"p53-positive nuclei, normalised",[2]; [15],0.0714% (inactive)
same,"p53-positive nuclei, normalised",[2]; [17],-0.134% (inactive)
same,"p53-positive nuclei, normalised",[2]; [18],-0.0686%
same,"p53-positive nuclei, normalised",[2]; [19],0.0741%
same,"p53-positive nuclei, normalised",[2]; [20],-0.156%
same,"p53-positive nuclei, normalised",[2]; [22],-0.111%
Cn1ncc(NC(=O)CCc2cn3ccccc3n2)n1,"nuclei count, normalised",[1]; [23],84.4%
same,"nuclei count, normalised",[1]; [24],90.1%
same,"p53-positive nuclei, normalised",[2]; concentration not given here,-0.189% (inactive)
same,"p53-positive nuclei, normalised",[2]; [25],-0.142%
CN(NC(=O)CC(=O)NN(C)C(=S)c1ccccc1)C(=S)c1ccccc1,"nuclei count, normalised","[1]; measured here: cell number at 24 h, Library stock concentration: 500 nM",98.9%
same,"nuclei count, normalised","[1]; measured here: cell number at 24 h, Library stock concentration: 1.5 uM",108%
same,"nuclei count, normalised","[1]; measured here: cell number at 24 h, Library stock concentration: 4.6 uM",110%
same,"nuclei count, normalised","[1]; measured here: cell number at 24 h, Library stock concentration: 13.7 uM",111%
same,"nuclei count, normalised","[1]; measured here: cell number at 24 h, Library stock concentration: 41 uM",94.3%
same,"nuclei count, normalised","[1]; measured here: cell number at 24 h, Library stock concentration: 123 uM",64.8%
same,"nuclei count, normalised","[1]; measured here: cell number at 24 h, Library stock concentration: 370 uM",60.9%
same,"nuclei count, normalised","[1]; measured here: cell number at 24 h, Library stock concentration: 1.111 mM",60.4%
same,"nuclei count, normalised",[1]; [6],51.3%
same,"nuclei count, normalised","[1]; measured here: cell number at 24 h, Library stock concentration: 3.333 mM",54.8%
same,"nuclei count, normalised",[1]; [7],54.4%
same,"nuclei count, normalised","[1]; measured here: cell number at 48 h, Library stock concentration: 500 nM",104%
same,"nuclei count, normalised","[1]; measured here: cell number at 48 h, Library stock concentration: 1.5 uM",107%
same,"nuclei count, normalised","[1]; measured here: cell number at 48 h, Library stock concentration: 4.6 uM",108%
same,"nuclei count, normalised","[1]; measured here: cell number at 48 h, Library stock concentration: 13.7 uM",110%
same,"nuclei count, normalised","[1]; measured here: cell number at 48 h, Library stock concentration: 41 uM",100%
same,"nuclei count, normalised","[1]; measured here: cell number at 48 h, Library stock concentration: 123 uM",63.4%
same,"nuclei count, normalised","[1]; measured here: cell number at 48 h, Library stock concentration: 370 uM",55%
same,"nuclei count, normalised","[1]; measured here: cell number at 48 h, Library stock concentration: 1.111 mM",52.6%
same,"nuclei count, normalised",[1]; [11],44.1%
same,"nuclei count, normalised","[1]; measured here: cell number at 48 h, Library stock concentration: 3.333 mM",48.4%
same,"nuclei count, normalised",[1]; [12],43.1%
same,"p53-positive nuclei, normalised",[2]; Library stock concentration: 500 nM,0.0337% (inactive)
same,"p53-positive nuclei, normalised",[2]; Library stock concentration: 1.5 uM,-0.251% (inactive)
same,"p53-positive nuclei, normalised",[2]; Library stock concentration: 4.6 uM,0.0195% (inactive)
same,"p53-positive nuclei, normalised",[2]; Library stock concentration: 13.7 uM,0.51% (inactive)
same,"p53-positive nuclei, normalised",[2]; Library stock concentration: 41 uM,5.45% (inactive)
same,"p53-positive nuclei, normalised",[2]; Library stock concentration: 123 uM,37% (active)
same,"p53-positive nuclei, normalised",[2]; Library stock concentration: 370 uM,48.3% (active)
same,"p53-positive nuclei, normalised",[2]; Library stock concentration: 1.111 mM,55.8% (active)
same,"p53-positive nuclei, normalised",[2]; [16],56.4% (active)
same,"p53-positive nuclei, normalised",[2]; Library stock concentration: 3.333 mM,64.9% (active)
same,"p53-positive nuclei, normalised",[2]; [17],64.3% (active)
same,"p53-positive nuclei, normalised","[2]; measured here: p53 positive nuclei at 24 h, Library stock concentration: 500 nM",-0.0555%
same,"p53-positive nuclei, normalised","[2]; measured here: p53 positive nuclei at 24 h, Library stock concentration: 1.5 uM",-0.0139%
same,"p53-positive nuclei, normalised","[2]; measured here: p53 positive nuclei at 24 h, Library stock concentration: 4.6 uM",-0.119%
same,"p53-positive nuclei, normalised","[2]; measured here: p53 positive nuclei at 24 h, Library stock concentration: 13.7 uM",1.05%
same,"p53-positive nuclei, normalised","[2]; measured here: p53 positive nuclei at 24 h, Library stock concentration: 41 uM",14.4%
same,"p53-positive nuclei, normalised","[2]; measured here: p53 positive nuclei at 24 h, Library stock concentration: 123 uM",69.4%
same,"p53-positive nuclei, normalised","[2]; measured here: p53 positive nuclei at 24 h, Library stock concentration: 370 uM",85.7%
same,"p53-positive nuclei, normalised","[2]; measured here: p53 positive nuclei at 24 h, Library stock concentration: 1.111 mM",93.5%
same,"p53-positive nuclei, normalised",[2]; [21],80.8%
same,"p53-positive nuclei, normalised","[2]; measured here: p53 positive nuclei at 24 h, Library stock concentration: 3.333 mM",103%
same,"p53-positive nuclei, normalised",[2]; [22],104%
